The full list was thinned out, with hits kept by preference.
Shiga inhibitor: inhibitors of Shiga toxin in Vero cells | inhibition, % at 38.7 µM | actives 9.2% (n = 290,000) | Vero cells, Shiga toxin protein synthesis inhibition reporter; in the data active means inhibition mostly above about 28%, no sharp cut-off; inactive means mostly below about 43%
CHX counter: affects cycloheximide protein synthesis inhibition readout, counter-screen | AID 2314 | actives 12% (n = 300,000) | cell reporter, cycloheximide protein synthesis inhibition counterscreen | max response, %; in the data active means max response mostly above about 13%, no sharp cut-off; inactive means mostly below about 14%; further: read at 38.3 µM for the half of the compounds with a filed dose
Lassa entry inh: blocks Lassa virus binding to or entry into cells; Lassa virus pseudotype entry inhibition, cell reporter; actives 1.2% (n = 300,000); Potency, µM (top dose mostly 37.9 µM), most hits filed as inhibitors; calls by dose curve; tested in HEK293 cells; further: nearly all actives have a fitted effect of over 50% in size
MARV entry inh: blocks Marburg virus binding to or entry into cells; Marburg virus pseudotyped entry inhibition, cell reporter; Potency, µM (doses to about 37.8 µM), hits mostly inhibitors; actives 1.8% (n = 300,000); AID 540276; calls by dose curve; tested in HEK293 cells
AMA1 RON2 block: disrupts binding of P. falciparum AMA1 to RON2; Potency, µM (highest dose often 58.2 µM), actives largely listed as inhibitors; actives 0.2% (n = 360,000); AlphaScreen AMA1-biotinylated RON2 peptide binding; active means well fitted inhibition curve with a large enough effect; inconclusive means small, poorly fitted or top-dose-only effect; inactive means no such curve, though single readings can be large or run the other way; further: nearly all actives have a fitted effect of over 45% in size
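AMA1 (3D7) with his tag at 25 nM final met compounds first, then biotinylated RON2 peptide at 25 nM; detection used donor plus acceptor beads, 10 µg/mL apiece, read by AlphaScreen after 30 min at room temperature.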
Numbers stand for hits; n = inactive; u = inconclusive; x = no result shown; + = active, no number; ! = not confirmed by another sample; [ ] = dose if it differs, or a comment.

SMILES	Shiga inhibitor	CHX counter	Lassa entry inh	MARV entry inh	AMA1 RON2 block
CC(C)(O)c1cc(=O)sc2nc3ccccc3n12	70	32	u	n	n
CCOC(=O)[C@]12C[C@]3(OC)CCN(C(=O)N[C@@H]1c1ccccc1)[C@@H]32	x	x	n	n	x
O=C1CSC(c2cn(-c3ccccc3)nc2-c2ccccc2)N1Cc1ccco1 (centres undefined)	n	19	u	u	n
Cn1cc(S(=O)(=O)N2CCOCC2)cc1C(=O)Nc1ccc(Cl)cc1	39	n	x	x	n
COc1ccc(/C=N/Nc2ccc([N+](=O)[O-])cc2)cc1Cn1cc([N+](=O)[O-])cn1	n	11.3	n	n	n
CN(C)c1ccc(/C=N/NC(=O)CCc2c[nH]c3ccccc23)cc1	n	n	2µM	u	n
COc1ccsc1NC(=O)OCc1ccc(Cl)cc1	44	37	x	x	n
O=C(CSc1nncs1)Nc1ccc2c(c1)OCCO2	58	59	n	n	n
CCCCN(CCCNC(=O)c1c(C)oc2nc[nH]c(=O)c12)Cc1ccccc1	x	x	n	n	x
COc1ccc(-c2ccc(SCc3ccccn3)nn2)cc1OC	n	29	x	x	n
COc1cccc(/C=N/NC(=O)c2ccc3nc[nH]c3c2)c1	n	n	x	x	n
CCCCOc1ccc(C(=O)NCCc2sc3nc(-c4ccc(OC)cc4)nn3c2C)cc1	x	x	n	x	x
Cc1cccc(NC(=O)CCNC(=O)c2ccc(Br)cc2)c1C	n	n	u	u	n
COC(=O)N(C=Cc1ccc(OC)cc1)CCc1ccc(OC)c(OC)c1	x	x	x	n	x
COc1ccc(C(=O)NCCONC(=O)c2ccc(OC)cc2)cc1	n	n	n	n	n
CCCCCN(CCCCC)C(=O)[C@H](CCC(=O)O)NC(=O)[C@H](Cc1ccc(OP(=O)(O)O)cc1)NC(C)=O	n	n	x	x	x
CCc1ccc(CNC(=O)c2ccc3c(c2)nc2n3CCOC2)cc1	x	x	n	x	x
O=C(Nc1nc(-c2cc(F)ccc2F)cs1)C1=NN(c2ccccc2)C(=O)CC1	n	n	u	n	n
Nc1ccc(C#Cc2ccc3c(=O)c4ccccc4oc3c2)cc1	28.2	36.7	x	x	n
COC(=O)c1c(-c2cccs2)csc1NC(=O)COc1ccc(C(C)C)cc1	x	x	n	n	x
COc1cc(/C=N/NC(=O)c2sc(N)c(C#N)c2C)ccc1O	n	n	n	4.5µM	n
CCCNC(=O)C1CC(=O)N(c2ccc(OCc3ccc(F)cc3)cc2)C1 (centres undefined)	112	33	x	x	n
Cc1ccc(C(=O)c2ccc(C)cc2)cc1	78.8	40.4	n	n	n
Cc1ccc(F)cc1C(=O)N1CCCCC1c1cc(C(=O)Nc2ccc(F)c(Cl)c2)no1 (centres undefined)	x	x	x	x	n
Cc1nc(N)sc1C(=O)NN	82	23	n	n	n
SMILES	Shiga inhibitor	CHX counter	Lassa entry inh	MARV entry inh	AMA1 RON2 block
C=CCNc1ncnc2c1cnn2-c1cccc(C)c1	+	34	x	n	n
CCOC(=O)c1cnc2ccc(OCC)cc2c1NCc1ccccc1	42	19	u	u	n
C=CCn1cccc(C(=O)Nc2ccc(OC)c(Cl)c2)c1=O	54	24	n	n	n
Cc1cc(NC(=O)CCCn2ccc([N+](=O)[O-])n2)n(Cc2ccc(F)cc2)n1	n	n	n	n	n
NC(=O)c1ccccc1NC(=O)/C=C/c1ccc(Cl)cc1	90	48	n	u	n
Nc1ccccc1SC1CC(=O)N(c2ccc3c(c2)OCCO3)C1=O (centres undefined)	69.0	38.5	n	u	n
O=C(OCc1ccccc1)N1CCC2CC1c1ccc(N3CCNCC3)cc12 (centres undefined)	x	x	x	x	n
COc1ccc(/C=N/N2C(C)CCCC2C)cc1OC (centres undefined)	n	n	n	u	n
CCN(c1ccc(NC(=O)COC(=O)/C=C/c2cccs2)cc1)C(C)C	n	n	n	n	18µM
Cc1oc(C(C)(C)C)cc1C(=O)Nc1ccc2c(c1)OCCO2	102	53	n	n	n
COc1cc(/C=N/NC(=O)c2cccc(N3CCCC3=O)c2)ccc1O	n	24	u	n	n
Cc1ccc(-c2ocnc2C(=O)N2CCOCC2)cc1	n	n	x	x	n
Cc1ccc(C(C(=O)NCc2ccco2)N(C(=O)CNC(=O)c2cccs2)c2ccc(C)cc2C)cc1 (centres undefined)	68	16	n	u	n
COc1ccc(C(=O)Nc2cc(-c3ccc(C)cc3)no2)cc1	n	n	x	x	n
NC(=O)c1ccccc1NC(=S)NC(=O)CCc1ccccc1	n	n	u	u	n
Cc1cc(-c2ccccc2)nc2cc(C(=O)Nc3cc(C(F)(F)F)ccc3Cl)nn12	x	x	n	x	x
Cc1cc(C)c2c(N)c(C(=O)NC3CC3)sc2n1	n	n	n	n	n
COc1cccc(CNC(=O)CCN2C(=O)[C@@H]3Cc4ccccc4CN3C2=O)c1	n	n	x	x	n
COC(=O)N/N=C/c1cccnc1	n	n	n	n	n
Cc1sc2nc(CN3CCCC3)nc(N3CCN(S(=O)(=O)c4cccs4)CC3)c2c1C	n	n	n	15µM!	n
CCOC(=O)c1ccccc1NC(=O)CSc1nc(=O)[nH]c2c1CCC2	x	x	n	x	x
Cc1ccc(Nc2nc(N)nc(CN3CCN(C(=O)c4ccco4)CC3)n2)cc1Cl	n	n	n	u	n
Cc1ccc(NC(=O)c2oc3ccc(S(=O)(=O)N4CCCCC4)cc3c2C)c(C)c1	x	x	n	x	x
O=C1c2ccccc2C(=O)N1CC(O)COc1ccc(Br)cc1 (centres undefined)	n	12.7	n	n	n
CC(C)C(OC(=O)CN1C(=O)c2ccccc2C1=O)C(=O)NC1CCCC1 (centres undefined)	n	n	u	n	n
SMILES	Shiga inhibitor	CHX counter	Lassa entry inh	MARV entry inh	AMA1 RON2 block
Cn1cccc1/C=C1\SC(=O)N(c2ccccc2)C1=O	63	52	n	n	n
O=C(Nc1ccsc1C(=O)O)c1ccccc1Cl	n	n	n	n	n
Cc1nc2c3cnn(-c4ccccc4)c3ncn2n1	34.3	21.2	n	n	n
CCC(=O)N1CCN(c2ccc(Cl)cc2NC(=O)c2ccc3c(c2)OCCO3)CC1	n	n	n	n	n
O=C(O)c1ccc(Nc2ncc([N+](=O)[O-])cc2[N+](=O)[O-])cc1	n	n	n	n	n
Cc1ccc2nsnc2c1NS(=O)(=O)c1c(C)ccc2nsnc12	n	n	n	n	n

Screens deposited in PubChem by National Center for Advancing Translational Sciences (NCATS).
